# Data reported in ChEMBL document CHEMBL3988442, “University of Dundee, Small-Polar-MMV Screening Library” (2021).
# Target: AMP-activated protein kinase, AMPK (Homo sapiens) (UniProt P54646+O43741+P54619+Q9UGJ0+Q9Y478+Q13131+Q9UGI9)
# Test: AMP-dependent Kinase enzyme assay. An in vitro enzyme assay that detects ADP turnover that is directly proportional to AMPK activity. This uses naive AMPK that is activated during the assay with MK-8722
# Type: functional
# Set-up: scale not given: direction of the effect not stated beside the values
# Conditions: 30 µM
row,Compound,Percent Effect [%]
1,Cc1ccccc1C(=O)NC[C@@H]1CCN(C(=O)C2(O)CCCC2)C[C@H]1O,2.29
2,Cc1noc(CN(C)c2ccccc2)n1,5.44
3,O=C(CCn1cccn1)NCCOc1cccc(Cl)c1,-3.1
4,Cc1c(C(=O)NC2CCCOC2)nnn1-c1ccc(Cl)cc1F (stereo not given),0.0565
5,CCN(CC)C(CNC(=O)c1ccnc(N(C)C)c1)c1ccsc1 (stereo not given),-4.85
6,COCC1(C(=O)N[C@H]2CN(c3noc(C)n3)C[C@@H]2C2CC2)CCC1,-1.21
7,CCOc1ccc(Oc2cc(CN)ccn2)cc1,-43.1
8,CCOCC(=O)N1CCC(C)(c2nccs2)CC1,6.62
9,CCN(CC1CCCO1)C(=O)NCCNC(=O)c1ccccc1F (stereo not given),1.37
10,CCCc1nc(C(=O)NC(COC)c2ccnn2C)cs1 (stereo not given),-0.17
11,CC(C)c1cc(C2CCN(C(=O)Cn3nc4ccccc4n3)CC2)[nH]n1,13.1
12,CC(=O)N1CCC1c1nc(-c2ccc(C)s2)no1 (stereo not given),7.59
13,N#Cc1cccc(S(=O)(=O)NC2CCN(CC(F)(F)F)C2)c1 (stereo not given),-2.39
14,O=C(O)[C@H]1C[C@H](C(=O)NCc2ccncc2)CN(CCC(F)(F)F)C1,-2.07
15,Cc1[nH]c2c(C)ccc(C)c2c1CC(=O)NC1CCCNC1=O (stereo not given),6.1
16,O=C(O)c1cn(CC2CCCN(c3ccc4ccccc4n3)C2)nn1 (stereo not given),-0.883
17,Nc1nccc(N2CCC(c3cc(Cc4ccccc4)n[nH]3)CC2)n1,4.14
18,Cc1nc(CN(C)S(=O)(=O)c2ccccc2C(F)(F)F)no1,4.4
19,Cn1ncc2c1CCCC2NCc1cccnc1 (stereo not given),5.94
20,O=C(CC1COCCN1)N1CCC(N2CCc3ccccc3C2)CC1 (stereo not given),-4.72
